Assay outcomes as filed in PubChem.
A selection: hits, their analogues and other compounds. The true share with any hit is near 2.3%.
NTR1 ag – activates human neurotensin receptor 1; P30989; NTR1-U2OS beta-arrestin-GFP spot imaging, agonist mode; activation, % at 20 µM; actives 0.17% (n = 330,000); AID 493036;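 active means activation at or above 40% of the spot to cytoplasm intensity ratio, with at least 20 cells analyzed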
Target sequence (P30989 whole entry, looked up): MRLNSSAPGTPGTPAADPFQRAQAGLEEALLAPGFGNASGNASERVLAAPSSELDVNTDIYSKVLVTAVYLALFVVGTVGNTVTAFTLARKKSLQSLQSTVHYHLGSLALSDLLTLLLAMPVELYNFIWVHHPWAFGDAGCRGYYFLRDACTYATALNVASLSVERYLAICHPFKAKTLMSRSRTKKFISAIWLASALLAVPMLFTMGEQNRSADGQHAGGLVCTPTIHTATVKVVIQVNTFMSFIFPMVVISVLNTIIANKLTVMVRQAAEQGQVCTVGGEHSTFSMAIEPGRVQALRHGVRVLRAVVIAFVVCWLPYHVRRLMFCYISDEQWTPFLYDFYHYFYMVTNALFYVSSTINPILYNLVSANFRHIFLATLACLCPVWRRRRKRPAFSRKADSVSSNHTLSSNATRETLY
m5-HT2A agonist – mouse HTR2A agonism via beta-arrestin recruitment | P35363 | CHO-K1 mHTR2A beta-arrestin complementation, luminescence; percent of 30 µM serotonin response | activation, % at 7.6 µM | actives 0.66% (n = 360,000);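 active means activation above a run cutoff, the mean activation of all tested compounds plus 3 SD, cut at about 14% in these data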
Exocytosis inh – lytic granule exocytosis inhibition; AID 651702; TALL-104 LAMP-1 surface exposure, flow cytometry; cells stimulated with thapsigargin and PMA; actives 0.66% (n = 360,000); inhibition, % at 10 µM;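 active means inhibition above about 55%, limit read from the data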
B2AR ag – activates human beta-2 adrenergic receptor causing internalization. P07550. Am2.2-beta2AR cells, FAP receptor internalization, flow cytometry. response, % (concentration not given with the values). actives 0.43% (n = 340,000);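 active means response above a set limit, near 3 SD of response in nonfluorescent compounds, cut at about 42% in these data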
ABHD5-PLIN5 inh – inhibitors of human ABHD5-perilipin-5 interaction | Split G. princeps luciferase complementation, luminescence, 4 h | Q00G26+Q8WTS1 | inhibition, % at 4 µM | actives 0.78% (n = 360,000) | AID 602281;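 active means inhibition above the mean inhibition across every tested compound plus 3 SD, cut at about 22% in these data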
Hits are given with their value; . = inactive; / = no result given.

SMILES | NTR1 ag | m5-HT2A agonist | Exocytosis inh | B2AR ag | ABHD5-PLIN5 inh
CCOC(=O)C1=C(C)N=C2SC(C)C(=O)N2C1c1cccc(F)c1 (stereo not drawn) | . | . | . | . | .
CCCCCCCC(=O)Nc1ccc(C(=O)N/N=C/c2cccc([N+](=O)[O-])c2)cc1 | . | . | . | . | .
Cc1[nH]n(-c2ccccc2)c(=O)c1C(C[N+](=O)[O-])c1ccccc1Cl (stereo not drawn) | . | . | . | . | .
N#Cc1c(C#N)c(SSc2c(C#N)c(C#N)c(N)n2-c2ccccc2)n(-c2ccccc2)c1N | / | . | 96 | . | .
Cc1cc(=O)oc2cc(OCC(=O)Nc3ccc(N4CCC(C)CC4)cc3)ccc12 | . | . | . | 51 | .
CCN1CCN(C(=S)NC(C)c2ccccc2)CC1 (stereo not drawn) | . | . | . | . | .
N#Cc1ccc(CN2CCN(C(=O)CCNS(=O)(=O)c3ccc(F)c(F)c3)CC2)cc1 | . | . | . | . | .
CCOC(=O)c1cccc(N2CC3CNC(=O)C2(C(=O)OC)N3C)c1 (stereo not drawn) | . | . | . | . | .
COc1ccc(N2C(=O)CC(N3CCN(S(=O)(=O)c4ccc(Cl)cc4)CC3)C2=O)cc1 (stereo not drawn) | . | . | . | . | .
CC1=C(C(=O)OCC(C)C)C(c2cccc(F)c2)N2C(=O)C(C)SC2=N1 (stereo not drawn) | . | . | 59 | . | .
CCCNc1nc(Cl)nc(NC(C)(C)C)n1 | . | . | . | . | .
Brc1cccc(CN2CCCCCCC2)c1 | . | . | . | . | .
Cc1cc(C)cc(-n2c3nc4ccccc4nc3c3c(=O)n(Cc4ccco4)cnc32)c1 | . | . | . | . | 60
CNc1c(NS(=O)(=O)c2ccc(OC)c(Cl)c2)c(=O)oc2ccccc12 | . | . | . | . | .
N#CC1=C2CCCCC2(O)NC1=O (stereo not drawn) | / | . | . | / | .
C#CCOCCOCCOCCNc1nc(N2CCN(C(=O)CCCCCCCCCCNC(=O)Cn3cc(C[C@@H](C)O)nn3)CC2)nc(N2CCN(C(=O)CCCCCCCCCCNC(=O)[C@H](CCCN=C(N)N)n3cc(C[C@@H](C)CC)nn3)CC2)n1 | . | . | . | 57 | 55
COC(=O)c1ccc(NC(=O)C(=O)c2cn(CC(=O)N3CCOCC3)c3ccccc23)cc1 | . | . | . | . | .
CCn1c(SCC(=O)Nc2ccc3c(c2)c2ccccc2n3CC)nnc1-c1ccco1 | . | . | . | . | 46
CCOC(=O)c1c(C)n(C)c2ccc(OCC(O)CN3CCN(C)CC3)cc12 (stereo not drawn) | . | . | . | . | .
O=C(NC1=NCCS1)c1ccc(N2CCCC2=O)cc1 | . | . | . | 48 | .
C#CC(=O)N(c1cccc(OC)c1)C(C(=O)NC1CCCC1)c1cccs1 (stereo not drawn) | . | . | . | . | 23
CCN1/C(=C/C(C)=C/c2sc3ccccc3[n+]2CC)Sc2ccccc21 | . | . | 82 | . | .
Cc1ccccc1-n1sc2cc(F)ccc2c1=O | . | . | 71 | . | 91
NC(=S)N/N=C1\CCSc2ccc(Cl)cc21 | . | . | 73 | . | .
C[C@H](NC(=O)c1[nH]cnc1C(=O)Nc1ccccc1)c1ccccc1 | . | . | . | . | .
SMILES | NTR1 ag | m5-HT2A agonist | Exocytosis inh | B2AR ag | ABHD5-PLIN5 inh
Cc1ccc(NC(=S)N(CCCN2CCCC2)Cc2cccn2Cc2ccc(Cl)cc2)cc1Cl | . | . | 65 | . | .
COc1ccc(-c2cc3ccc(OC(C)C(=O)O)cc3oc2=O)cc1 (stereo not drawn) | . | . | . | . | 22
COc1ccc(-c2csc(/C(C#N)=C\c3ccc(O)c([N+](=O)[O-])c3)n2)cc1OC | . | . | 93 | . | .
C/C(=N\NC(N)=S)C1=CCC2C3CC[C@H]4CC(O)CC[C@]4(C)C3CC[C@]12C (stereo partly drawn) | . | . | 56 | . | .
CC1CCc2nc(NC(=O)c3cc(C(C)(C)C)nn3C)sc2C1 (stereo not drawn) | . | . | . | . | .
O=C(N/N=C1\CCCc2c1[nH]c1ccc(Cl)cc21)c1ccncc1 | . | . | . | 45 | .
CCn1c(SCC(=O)N(C)CCC#N)nc2cc(S(=O)(=O)N3CCOCC3)ccc21 | . | . | . | . | 23
CN1CCCC(CN2c3ccccc3Sc3ccccc32)C1 (stereo not drawn) | . | . | . | . | .
Cc1oc(-c2ccc3c(c2)OCCO3)cc1C(=O)NCC(=O)O | . | . | . | . | 22
CCN1C(=O)[C@H]2[C@@H](c3ccc(C)cc3)N3C(=O)N(c4ccc(OC)cc4)C(=O)[C@@]3(CC)[C@H]2C1=O | . | . | . | . | .
O=C(Nc1nnc(-c2ccc(Cl)s2)o1)C1CCCCC1 | . | . | . | . | .
O=C(Nc1ccccc1Cl)c1ccc(=O)[nH]n1 | . | . | . | . | .
C#CCOCCOCCOCCNc1nc(N2CCN(C(=O)CCCCCCCCCCNC(=O)Cn3cc(CCCCCN)nn3)CC2)nc(N2CCN(C(=O)CCCCCCCCCCNC(=O)Cn3cc(CCCCCN)nn3)CC2)n1 | . | . | . | 45 | .
CC1=NN(C(N)=S)C(=O)C1N=Nc1ccc(O)cc1 (stereo not drawn) | . | . | . | . | .
Cc1ccc(C(=O)c2ccccc2C(=O)OCC(=O)N2CC(C)CC(C)C2)cc1 (stereo not drawn) | . | . | . | . | .
Cc1cc(C)c2nc(Cl)c(CN(Cc3ccco3)C(=O)Nc3ccccc3C)cc2c1 | . | . | . | 42 | .
O=[N+]([O-])c1ccc(N2CCN(C(=S)NCc3ccc(Cl)cc3)CC2)cc1 | . | . | 68 | . | .
Cc1cc2ccccn2c1C(C[N+](=O)[O-])c1ccc(N(C)C)cc1 (stereo not drawn) | . | . | . | . | 23
CCn1c(SCC(=O)Nc2cccc(NC(C)=O)c2)nnc1-c1ccco1 | . | . | . | . | .
OCCNc1cnc2ccccc2n1 | . | . | . | . | .
CC(C)c1ccc(C(=O)CN2C(=O)NC3(CCc4ccccc43)C2=O)cc1 (stereo not drawn) | . | . | . | . | .
COc1cc(/C=C(/C#N)c2nc3ccccc3[nH]2)ccc1Oc1ncccc1[N+](=O)[O-] | . | . | . | . | .
C=CCn1c(SCC(=O)NCCCC)nc2scc(-c3ccco3)c2c1=O | . | . | . | . | 40
COc1ccccc1CNC(=O)COC(=O)CCN=C1NS(=O)(=O)c2ccccc21 | . | . | . | . | .
CCOC(=O)C1=C(CS(=O)(=O)c2ccccc2)NC(=O)NC1c1cc(OC)c(O)c(OC)c1 (stereo not drawn) | . | . | . | . | .
CCOC(=O)c1c2c(n(-c3ccc(OC)cc3)c1C)C(=O)C(=O)c1ccccc1-2 | / | . | 98 | . | .
N#C/C(=C/c1ccc(N2CCCCC2)o1)c1cccc(F)c1 | . | . | . | . | .
O=C(COc1ccc(S(=O)(=O)N2CCOCC2)cc1)NCCc1ccccc1 | . | . | . | . | .
C[C@@H](NCCCn1ccc(NC(=O)OCc2ccccc2)nc1=O)c1cccc2ccccc12 | / | . | . | 44 | .
O=C(Nc1nc(-c2ccc(S(=O)(=O)N3CCOCC3)cc2)cs1)c1ccccc1 | . | . | . | . | .
